# Measurements as given in PubChem BioAssay (NCATS).
# Calls of active or inactive are those of the source. The call rests on the fitted dose curve; in most records, active means well fitted curve in the direction sought with a large enough effect; inconclusive means small, poorly fitted or top-dose-only effect, or another doubt; inactive means no such curve, though single readings can be large or run the other way.
# Molecular target: Hexokinase-4 (Homo sapiens) + Glucokinase regulatory protein (Homo sapiens) (UniProt P35557+Q14397)
# Assay: qHTS assay for inhibitors of recombinant human GCK-GKRP interaction: ADP-Glo assay (AID 743206)
# Conditions: ADP-Glo luminescence, 60 min, 0% = vehicle-only wells with enzyme present; series mostly up to 76.9 µM
# From the text: Glucokinase (GCK) is a glucose sensor in hepatocytes and pancreatic beta-cells. Hepatic GCK is regulated by glucokinase regulatory protein (GKRP), which is predominantly localized to the liver. GKRP binds to GCK inhibiting its activity in the fasting state while in the presence of glucose the GKRP is displaced. There is an additional layer of regulation by fructose 1-phosphate and fructose 6-phosphate, which inhibit and enhance the GCK-GKRP interaction, respectively. GCK plays a role in glucose homeostasis and there is an interest in the development of strategies to activate GCK to lower blood glucose levels in type 2 diabetes. To date the majority of effort has focused on direct activation of GCK and the assays developed herein look to activate GCK by inhibiting its binding to GKRP. A compound that inhibits the interaction of GCK with GKRP could be important for the treatment of diabetes and can also be used as a tool compound to further elucidate GCK-GKRP biology. To that end, we have developed a sensitive HTS biochemical assay where in GCK activity is coupled to luciferase to interrogate the GCK-GKRP interaction. This assay was screened against a small compound library to look for modulators of activity.
# 2 uL of 15 nM GST-GCK and 15 nM FLAG-GKRP proteins with 2 uM S6P (columns 1-2, 4-48; Millipore, Billerica, MA) are dispensed into Greiner, white solid-bottom 1536-well assay plates; columns 3 receive buffer without GCK as a control for maximum inhibition. Compounds (23 nL) are then transferred via Kalypsys pin tool equipped with 1536-pin array (10 nL slotted pins, V&P Scientific, San Diego, CA). The library compounds are in columns 5-48 and columns 1-4 serve as controls with DMSO in columns 1 and 3 and 26 mM 1:1.5 fold serial of gluckokinase activator (GKA-EMD) in column 2 and 26 mM of the glucokinase activator (GKA-EMD) in column 4. Following addition of compound, 1 uL of ATP […] is added, and the plate is incubated for 60 minutes at room temperature. The amount of ADP is then quantified by the ADP-Glo Kit (Promega, Madison, WI). First, 2 uL of the first kit reagent is added, and the reaction is incubated for 45 minutes; then, 4 uL of the second kit reagent are added and the reaction is incubated for 30 minutes at which time the luminescence is read on a Viewlux plate reader (Perkin-Elmer, Waltham, MA). The final concentration of reagents in the reaction are 0.4 mM ATP, 25 mM Hepes pH 7.6, 25 mM KCl, 2 mM MgCl2, 1 mM DTT, 0.025% BSA, 0.01% Tween 20, 5 mM glucose. Data are normalized to DMSO-treated control columns with (maximum signal) and without (minimum signal) enzyme.
# Chain of Hexokinase-4 (Homo sapiens) + Glucokinase regulatory protein (Homo sapiens) (P35557 whole entry, looked up): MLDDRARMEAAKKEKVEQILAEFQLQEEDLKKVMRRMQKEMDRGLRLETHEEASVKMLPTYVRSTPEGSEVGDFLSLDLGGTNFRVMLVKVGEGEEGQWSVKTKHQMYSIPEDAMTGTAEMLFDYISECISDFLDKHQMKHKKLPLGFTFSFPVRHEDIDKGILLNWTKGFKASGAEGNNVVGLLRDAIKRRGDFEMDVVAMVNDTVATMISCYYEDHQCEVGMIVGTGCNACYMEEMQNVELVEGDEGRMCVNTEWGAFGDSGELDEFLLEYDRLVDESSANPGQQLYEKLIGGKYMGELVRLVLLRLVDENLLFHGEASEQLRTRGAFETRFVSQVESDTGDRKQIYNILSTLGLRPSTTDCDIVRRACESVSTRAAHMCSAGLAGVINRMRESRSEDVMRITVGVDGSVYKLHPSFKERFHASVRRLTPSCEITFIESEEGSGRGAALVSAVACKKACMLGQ
# Chain of Hexokinase-4 (Homo sapiens) + Glucokinase regulatory protein (Homo sapiens) (Q14397 whole entry, looked up): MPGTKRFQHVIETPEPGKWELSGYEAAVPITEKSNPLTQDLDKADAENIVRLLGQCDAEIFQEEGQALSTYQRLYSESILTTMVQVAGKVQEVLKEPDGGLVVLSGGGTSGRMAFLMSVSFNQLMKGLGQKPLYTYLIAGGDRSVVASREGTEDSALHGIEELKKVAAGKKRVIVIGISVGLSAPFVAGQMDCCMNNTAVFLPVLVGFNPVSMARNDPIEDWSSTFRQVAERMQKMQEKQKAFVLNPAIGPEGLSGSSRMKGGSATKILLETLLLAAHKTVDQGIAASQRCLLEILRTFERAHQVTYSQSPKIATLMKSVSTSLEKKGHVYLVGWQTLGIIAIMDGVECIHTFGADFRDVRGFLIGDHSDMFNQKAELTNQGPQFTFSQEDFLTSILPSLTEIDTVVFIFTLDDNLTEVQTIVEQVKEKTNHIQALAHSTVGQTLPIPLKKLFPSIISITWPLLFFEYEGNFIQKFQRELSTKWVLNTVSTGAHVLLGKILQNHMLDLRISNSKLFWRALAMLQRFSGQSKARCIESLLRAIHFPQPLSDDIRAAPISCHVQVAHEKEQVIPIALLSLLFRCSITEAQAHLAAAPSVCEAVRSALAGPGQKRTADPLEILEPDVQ
row,Structure (SMILES),outcome
1,O=C(CCc1ccc(O)cc1)c1c(O)cc(O)cc1O,inactive
2,O=c1ccc2ccc(O)c(O)c2o1,inactive
3,O=C1c2c(O)cc(O)cc2OC(c2ccc(O)c(O)c2)C1O (configuration not stated),inactive
4,Cc1cccc(C#Cc2ccccc2)n1,inactive
5,O=C1NC(=O)C(c2ccccc2[N+](=O)[O-])=C1Nc1ccc(O)c(Cl)c1,inactive
6,Nc1nc(OCc2ccccc2)c2[nH]cnc2n1,inactive
7,CC(=O)O[C@H]1C(=O)[C@@]2(C)C([C@H](OC(=O)c3ccccc3)[C@]3(O)C[C@H](OC(=O)[C@H](O)[C@@H](NC(=O)c4ccccc4)c4ccccc4)C(C)=C1C3(C)C)[C@]1(OC(C)=O)CO[C@@H]1C[C@@H]2O (some centres not stated),inactive
8,Cc1cc(O)c2c(c1)C(=O)c1cc(O)cc(O)c1C2=O,inactive
9,Oc1ccc(-c2nc(-c3ccc(F)cc3)c(-c3ccncc3)[nH]2)cc1,inactive
10,NNc1nncc2ccccc12,inactive
11,C[C@@H](N)C1CCC(C(=O)Nc2ccncc2)CC1 (some centres not stated),inactive
12,O=c1cc(N2CCOCC2)oc2c(-c3ccccc3)cccc12,inactive
13,O=C(O)c1cccnc1Nc1cccc(C(F)(F)F)c1,inactive
14,O=Nc1c(-c2c(O)[nH]c3cc(Br)ccc23)[nH]c2ccccc12,inactive
15,NC(=NCc1ccccc1)NC(=O)c1nc(Cl)c(N)nc1N,inactive
16,COc1ccc2cc([C@H](C)C(=O)O)ccc2c1,inactive
17,CC(=O)N1CCN(c2ccc(OC[C@H]3CO[C@](Cn4ccnc4)(c4ccc(Cl)cc4Cl)O3)cc2)CC1,inactive
18,O=C(c1ccccc1)c1ccc2n1CCC2C(=O)O (configuration not stated),inactive
19,C[C@H](Cc1ccc(O)c(O)c1)[C@@H](C)Cc1ccc(O)c(O)c1,inactive

row,Structure (SMILES),outcome
1,COc1ccccc1N1CCN(CCN(C(=O)C2CCCCC2)c2ccccn2)CC1,inactive
2,Oc1ccc2ccccc2c1SSc1c(O)ccc2ccccc12,inactive
3,CC(C)c1ccc2c(c1)c(SC(C)(C)C)c(CC(C)(C)C(=O)O)n2Cc1ccc(Cl)cc1,inactive
4,COc1cc2nc(N3CCN(C(=O)C4CCCO4)CC3)nc(N)c2cc1OC (configuration not stated),inactive
5,Nc1ccn([C@@H]2O[C@H](CO)[C@@H](O)C2O)c(=O)n1 (some centres not stated),inactive
6,O=c1c(O)c(-c2cc(O)c(O)c(O)c2)oc2cc(O)cc(O)c12,inactive
7,NCCCCNCCCN,inactive
8,O=c1c(O)c(-c2ccc(O)cc2O)oc2cc(O)cc(O)c12,inactive
9,Cc1c(OCC(F)(F)F)ccnc1CS(=O)c1nc2ccccc2[nH]1 (configuration not stated),inactive
10,O=C1c2ccccc2-c2n[nH]c3cccc1c23,inactive
11,OC(CN1CCN(c2cccc(Cl)c2)CC1)C(c1ccccc1)c1ccccc1 (configuration not stated),inactive
12,CNC[C@H](O)c1ccc(O)c(O)c1,inactive
13,CC1(C)C(=O)N(CCN2CCC(C(=O)c3ccc(F)cc3)CC2)c2ccccc21,inactive
14,CN(C)CCCC1(c2ccc(F)cc2)OCc2cc(C#N)ccc21 (configuration not stated),inactive
15,Nc1nc(N)c(N=O)c(OCC2CCCCC2)n1,inactive
16,CCOC(=O)C(C)Oc1cccc2c(=O)n(CC(=O)Nc3ccc4c(c3)OCCO4)ccc12 (configuration not stated),inactive
17,CC1(C)NC(=O)N(c2ccc([N+](=O)[O-])c(C(F)(F)F)c2)C1=O,inactive
18,COc1cc2c(cc1OC)C1CC(=O)C(CC(C)C)CN1CC2 (configuration not stated),inactive
